Hits are enriched below; roughly 4.8% of the tested compounds scored in any of these assays.
tim10-1 inh – inhibits growth of tim10-1 mutant yeast; S. cerevisiae tim10-1 ts strain growth, BacTiter-Glo, 24 h; inhibition, % at 20 µM; 330,000 compounds, 2.2% hits; AID 463190;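 active = inhibition of at least 40%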;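 also: mutant grown at 25 °C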
SKKanGAS inh – blocks kanamycin growth of S. pyogenes SKKanGAS strain | BacTiter-Glo, 6 h | inhibition, % at 7.5 µM | 300,000 compounds, 1.3% hits | AID 1662;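 active = mean replicate score, as percent of positive control median, at least 50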;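 also: strain carries kanamycin resistance gene driven by streptokinase promoter and grows in 40 µg/ml kanamycin; loss of luminescence reflects streptokinase promoter inhibition or plain growth inhibition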
tim23-1 inh – growth inhibitors of tim23-1 mutant yeast; 330,000 compounds, 1.3% hits; AID 463212; S. cerevisiae tim23-1 growth, BacTiter-Glo luminescence, 24 h; inhibition, % at 20 µM;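 active = growth inhibition of the mutant yeast at or above 50%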;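 also: temperature-sensitive mutant grown at 25 °C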
NALP1 inh – inhibitors of NALP1 inflammasome in yeast; S. cerevisiae NALP1/ASC/caspase-1 growth, X-gal OD620, 72 h; inhibition, % at 10 µM; 280,000 compounds, 0.61% hits; AID 2071; in the data active = inhibition mostly above about 24%, no sharp cut-off; inactive = mostly below about 32%
TIM10 inh – TIM10 yeast growth inhibition | S. cerevisiae TIM10 strain growth, BacTiter-Glo luminescence, 24 h | inhibition, % at 10 µM | 330,000 compounds, 1.4% hits;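 active = inhibition of 40% or more at the single tested concentration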;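 also: wild-type TIM10 isogenic control strain grown at permissive 25 °C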
PfHsp90 yeast 2 – reduces growth (ATP signal) of yeast expressing P. falciparum Hsp90 | S. cerevisiae expressing PfHsp90, BacTiter-Glo ATP, 48 h; yeast lacking PDR1 and PDR3 efflux regulators | inhibition, % at 9.4 µM | 310,000 compounds, 0.32% hits | AID 504621;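 active = every replicate shows inhibition above about 80%, whatever the replicate mean, limit read from the data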
tim10-1 conf – confirmation of tim10-1 mutant yeast growth inhibitors; shares compounds with tim10-1 inh; S. cerevisiae tim10-1 ts strain growth, BacTiter-Glo, 24 h; inhibition, % at 20 µM; 7,400 compounds, 56% hits; AID 463213;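 active = inhibition of yeast growth at or above a set limit in either of two repeat tests at 20 µM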;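 also: tim10-1 mutant grown at permissive 25 °C to find synthetic lethal compounds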
TIM10 conf – confirmation of TIM10 yeast growth inhibitors | shares compounds with TIM10 inh | S. cerevisiae tim10 strain growth, BacTiter-Glo luminescence, 24 h | inhibition, % at 10 µM | 4,600 compounds, 63% hits;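 active = inhibition of yeast growth at or above a set limit in either of two replicates at 10 µM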; also: this counterscreen used the strain with wild-type TIM10
Large screens that a line does not name were inactive (follow-up assays come after a bar, where shown).

N/C(Cc1ccc(Cl)cc1Cl)=N\OC(=O)Cc1ccc(Cl)cc1	tim10-1 inh 62, TIM10 inh 85 | tim10-1 conf 55 | TIM10 conf inactive
CCCCOC(=O)/C(=C\c1ccc([N+](=O)[O-])o1)NC(=O)c1ccccc1	tim10-1 inh 40, TIM10 inh 45 | tim10-1 conf 40 | TIM10 conf inactive
COc1ccc(-c2cc(C(=O)N3CCN(C(c4ccccc4)c4ccccc4)CC3)no2)cc1	tim10-1 inh 59, TIM10 inh 69 | tim10-1 conf 63 | TIM10 conf 54
Cc1ccc(S(=O)(=O)NC(Cc2ccccc2)C(=O)NN)cc1 (stereo not given)	none
C=C(C)COc1ccc(-c2n[nH]c(C)c2-c2ccc(OC)c(OC)c2)c(O)c1	tim10-1 inh 43.7, TIM10 inh 40.5 | tim10-1 conf 33.1 | TIM10 conf 38.3
CSc1nnc(-c2ccc(NC(N)=S)cc2)o1	none
O=C(ON=C1CCN(S(=O)(=O)c2ccccc2)CC1)c1cccc(Cl)c1	tim10-1 inh 66.5, TIM10 inh 46.8 (no result: PfHsp90 yeast 2) | tim10-1 conf 67.0 | TIM10 conf 55.0
O=[N+]([O-])c1cc(C(F)(F)F)ccc1Sc1nccn1Cc1ccccc1	none
COc1cccc(-c2nn(C)c3sc(C(=O)N4CCN(c5ccccn5)CC4)cc23)c1	tim10-1 inh 43, TIM10 inh 41 | tim10-1 conf 32 | TIM10 conf inactive
Cc1ccsc1C(=O)NCC(C)(C)N1CCOCC1	none (no result: SKKanGAS inh, NALP1 inh)
COc1cccc(/C=N/n2c(N)c(S(=O)(=O)c3cccs3)c3nc4ccccc4nc32)c1OC	none
CN(C)CCCN(C(=O)c1ccc(S(=O)(=O)N2CCc3ccccc3C2)cc1)c1nc2ccc(F)cc2s1	tim10-1 inh 59.4, TIM10 inh 57.5 (no result: PfHsp90 yeast 2) | tim10-1 conf 36.0 | TIM10 conf 44.9
CC(C)NC(=S)N/N=C/c1sc(N2CCCCC2)nc1-c1cccs1	tim10-1 inh 53, TIM10 inh 50 (no result: NALP1 inh) | tim10-1 conf 48 | TIM10 conf 35
COC(=O)c1cc(OC)c(OC)cc1NC(=O)CCC1CCCC1	none
CCc1ccc(OCC(=O)O/N=C(\N)Cc2ccc([N+](=O)[O-])cc2)cc1	tim10-1 inh 57, TIM10 inh 60 | tim10-1 conf 73 | TIM10 conf 41
C[C@H](CO)N1C[C@H](C)[C@@H](CN(C)C(=O)Nc2ccccc2)Oc2c(NC(=O)c3ccncc3)cccc2C1=O	none (no result: SKKanGAS inh, NALP1 inh)
Cc1cccc(Cn2nnc3c2C(=O)c2ccccc2C3=O)c1	tim10-1 inh 42.3, TIM10 inh 52.4 | tim10-1 conf inactive | TIM10 conf 32.9
Cc1ccc2cc(CN(c3ccccc3)S(=O)(=O)c3ccccc3)c(=O)[nH]c2c1	none
N/C(=N\OC(=O)CC1CCCCC1)c1cccc(Br)c1	tim10-1 inh 62.1, TIM10 inh 73.0 | tim10-1 conf 66.9 | TIM10 conf 61.9
CCOc1ccc(C2C(C(=O)c3ccc(C)o3)=C(O)C(=O)N2c2nc(C)c(C(=O)OC)s2)cc1 (stereo not given)	none
CN(CC(=O)Nc1ccc(Cl)c(Cl)c1)C1CCCCC1	none
Cc1c(Cl)cnc(NC(=O)COC(=O)c2ccc([N+](=O)[O-])s2)c1Cl	tim10-1 inh 49.0, TIM10 inh 65.8 | tim10-1 conf inactive | TIM10 conf 81.8
Cc1cc(N2CCCC2)nc(SCC(=O)c2ccccc2)n1	none
CC(C)Nc1nnc(Sc2ccc(Cl)cc2[N+](=O)[O-])s1	tim10-1 inh 79.4, TIM10 inh 69.1 | tim10-1 conf 72.2 | TIM10 conf inactive
O=C(CN1CCC(Cc2ccccc2)CC1)N1CCc2ccccc2C1	none
O=S(=O)(c1ccc(Cl)c(NC(=S)Nc2ccccc2N2CCOCC2)c1)N1CCOCC1	none
COc1ccc(-c2coc3cc(O)cc(O)c3c2=O)cc1OC	none (no result: NALP1 inh)
COc1ccc(OCCC(=O)Nc2ccc(S(N)(=O)=O)cc2)cc1	none
CO/N=C/c1ccc(Sc2ccccc2N)c([N+](=O)[O-])c1	tim10-1 inh 49.2, TIM10 inh 43.9 | tim10-1 conf 35.4 | TIM10 conf inactive
CC1(C)CC(=O)C2=C(C1)NC(SCC(=O)Nc1ccccc1)=C(C#N)C21CCCCC1	none
CCN(CC)CCn1c(=S)[nH]c2cc3c(cc2c1=O)OCO3	none
Cc1cc(N2CCC(C)CC2)nc(SCC(=O)c2ccccc2)n1	tim10-1 inh 53, TIM10 inh 41 | tim10-1 conf 34 | TIM10 conf inactive
Cc1ccc(SCCC(=O)N/N=C/c2ccccc2O)cc1	tim10-1 inh 42.5, TIM10 inh 48.2 | tim10-1 conf inactive | TIM10 conf 44.5
CCCNC(=O)NC(=O)CSc1nc2ccccc2c(=O)n1Cc1ccncc1	none
CCCC1CC(C)(c2csc(Nc3ccc(OCC)cc3)n2)OC1=O (stereo not given)	tim10-1 inh 40.4, TIM10 inh 48.3 | tim10-1 conf inactive | TIM10 conf 46.1
CCOC(=O)C1=C(C)Nc2nc(=S)[nH]n2C1c1ccc(Cl)cc1 (stereo not given)	tim10-1 inh 55, TIM10 inh 48 | tim10-1 conf 44 | TIM10 conf inactive
O=Nc1c2cc(-c3ccccc3)[nH]nc-2c2ccccc12	SKKanGAS inh inconclusive (no result: tim10-1 inh, tim23-1 inh, TIM10 inh, PfHsp90 yeast 2)
N/C(Cc1ccc(Cl)cc1)=N\OC(=O)c1ccc2ccccc2c1	tim10-1 inh 64, TIM10 inh 75 | tim10-1 conf 60 | TIM10 conf inactive
c1ccc(C[n+]2cccc(-c3ccccc3)c2)cc1	none
c1coc(C2=Nc3cccc4cccc(c34)N2)c1	tim10-1 inh 47.4, TIM10 inh 48.7 | tim10-1 conf inactive | TIM10 conf inactive
Cc1cc(NCc2ccccc2)nc(-c2ccccc2O)n1	tim10-1 inh 64.3, TIM10 inh 66.5 (no result: PfHsp90 yeast 2) | tim10-1 conf 49.0 | TIM10 conf 46.2
CC(=O)Oc1ccc(/C=C2\N=C(C3CCCCC3)OC2=O)cc1	tim10-1 inh 46, TIM10 inh 56 | tim10-1 conf 46 | TIM10 conf 41
COCCNC(=O)CCCn1c(=O)c2cc(OC)c(OC)cc2n(CC(=O)NCCC2=CCCCC2)c1=O	none
O=S(=O)(NCCSCc1c(Cl)cccc1Cl)c1ccc2c(c1)OCCO2	tim10-1 inh 53.5, SKKanGAS inh inconclusive, TIM10 inh 50.2 | tim10-1 conf 45.0 | TIM10 conf 35.2
CCCc1nc2sc3c(c2c(=O)n1NC(=O)c1ccco1)CC(C)(C)OC3	none
O=C(c1ccco1)N1CCN(c2ncnc3scc(-c4ccccc4)c23)CC1	tim10-1 inh 47, TIM10 inh 44 | tim10-1 conf 42 | TIM10 conf inactive
O=S(=O)(c1cc(F)ccc1F)N1CCN(c2ncnc3ccccc23)CC1	none (no result: SKKanGAS inh, NALP1 inh)
CN(/C=C/C(=O)C(F)(F)F)Cc1ccccc1	none

Compound activity from PubChem.
